“And” between values parts separate entries of the source, which are not always exact repeats. Equal entries are not always repeated. Inconclusive results are not listed. Unmarked numbers belong to inactive results. Calls follow the shape of the dose curve; as a rule, active = well fitted inhibition curve with a large enough effect; inconclusive = small, poorly fitted or top-dose-only effect; inactive = flat fitted curve, though single readings scatter.
The compounds below were run on KB-3-1 (assay: Cytotoxic Profiling of Annotated Libraries Using Quantitative High-Throughput Screening (AID 1296008; also: nearly all actives have a fitted effect of over 60% in size)). Conditions: Five cell lines viability, CellTiter-Glo ATP luminescence, 48-72 h; max response: hits give low values.
In short: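 Compounds were pin-transferred onto cells and incubated 48 or 72 hr at 37 degree Celsius, 95% humidity. CellTiter-Glo was added, plates sat 10 min at room temperature, then ATP-coupled luminescence was imaged as the viability read-out.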
% is scaled to controls: 0 for no effect and ±100 for the full control effect.

| SMILES | max response |
| --- | --- |
| Oc1cccc(O)c1O | 0.0163% |
| CC(=O)c1ccc2c(c1)N(CCCN1CCN(CCO)CC1)c1ccccc1S2 | 1.1% |
| CCC(=O)c1ccc2c(c1)N(CCCN1CCN(CCO)CC1)c1ccccc1S2 | -13.4% |
| CC[C@H]1OC(=O)[C@H](C)[C@@H](O[C@H]2C[C@@](C)(OC)[C@@H](O)[C@H](C)O2)[C@H](C)[C@@H](O[C@@H]2O[C@H](C)C[C@H](N(C)C)[C@H]2O)[C@](C)(O)C[C@@H](C)CN(C)[C@H](C)[C@@H](O)[C@]1(C)O | -8.69% |
| OCC1(CO)COC(C(Cl)(Cl)Cl)OC1 | 16.6% |
| C#C[C@]1(O)CC[C@@H]2[C@H]3CCC4=CC(=O)CC[C@H]4[C@H]3C(=C)C[C@@]21CC | 1.8% |
| O=C(CCCN1CCN2CCCC2C1)c1ccc(F)cc1 (centres undefined) | 3.11% |
| CCCC(CCC)C(=O)OC1C[C@H]2CC[C@@H](C1)[N+]2(C)C (some centres undefined) | 11.2% and 16.2% |
| CC(=O)Nc1c(I)c(C(=O)O)c(I)c(N(C)C(C)=O)c1I | 3.77% |
| CC(C)CCCCCCc1ccc(O)cc1 | -10.4% |
| CC(C)=CCC/C(C)=C/CC/C(C)=C/CC/C=C(\C)CC/C=C(\C)CCC=C(C)C | 6.34% and -6.32% |
| O=C1CCC(c2ccccc2)(C2CCN(Cc3ccccc3)CC2)C(=O)N1 (centres undefined) | 17.5% |
| Cc1cccc(Nc2ncccc2C(=O)O)c1C | 14.2% |
| CCOC(=O)[C@@H](N)CS | -7.89% |

— PubChem BioAssay (NCATS)
